SMARCA2 act: increases SMARCA2 function in MMTV reporter cells; MG213 cells, MMTV-luciferase reporter, dexamethasone, overnight; activation, % at 9.1 µM; 370,000 compounds, 1% hits; AID 652017; in the data active means activation above about 7.8%
Rtt109 HAT inh: blocks Candida albicans Rtt109/Vps75 acetyltransferase activity; Q5AAJ8; purified Rtt109/Vps75, ThioGlo CoA-SH fluorescence, 4 h; inhibition, % at 34.9 µM; 330,000 compounds, 0.16% hits;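 active means inhibition of at least 50% in every replicate; inconclusive means best replicate reaches 50% inhibition but some replicates fall short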
Target sequence (Q5AAJ8 whole entry, looked up): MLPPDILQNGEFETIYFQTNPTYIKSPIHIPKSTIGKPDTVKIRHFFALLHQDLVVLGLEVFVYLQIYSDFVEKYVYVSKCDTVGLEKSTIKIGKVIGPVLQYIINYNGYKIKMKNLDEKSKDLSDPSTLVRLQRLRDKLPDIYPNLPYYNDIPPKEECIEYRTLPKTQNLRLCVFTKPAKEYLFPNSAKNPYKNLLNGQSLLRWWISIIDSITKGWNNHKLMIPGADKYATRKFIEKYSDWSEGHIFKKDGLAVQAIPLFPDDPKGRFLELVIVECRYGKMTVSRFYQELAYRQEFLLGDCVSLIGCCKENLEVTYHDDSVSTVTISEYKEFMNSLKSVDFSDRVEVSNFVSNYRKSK
Dyrk1A ADPGlo: Dyrk1A (rat) kinase inhibition. Q63470. ADP-Glo luminescence, NFATc1 peptide. inhibition, % at 12.5 µM. 310,000 compounds, 0.43% hits. AID 504441; in the data active means inhibition above about 50%
CDK5 p35 inh: CDK5/p35 (human) kinase inhibition. Recombinant CDK5/p35, ADP-Glo luminescence, 60 min. 330,000 compounds, 0.01% hits. inhibition, % at 10 µM;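 active means highest replicate inhibition of at least 50% and at least 75% of replicates reaching 50%; inconclusive means only one of the two criteria met; inactive means both criteria failed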
esBAF inh: blocks esBAF chromatin remodeling in mouse ES cells; Bmi1-luciferase knock-in reporter, 24 h; 100% = twice the neutral-well signal; reporter increase, % at 12.5 µM; 350,000 compounds, 2% hits; AID 602393; in the data active means activation above about 40%; inconclusive means no clear call, values can overlap the other calls;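 further: a rise in the Bmi1 reporter signal indicates esBAF inhibition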
dFosB act-1: enhances mouse delta FosB homodimer DNA binding. purified delta FosB, TAMRA-CDK5 oligo fluorescence polarization; percent of positive-control signal above neutral wells. activation, % at 25 µM. 340,000 compounds, 0.99% hits;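 active means mean activation above about 17%, with every replicate also reaching it, limit read from the data, passing the limit was not always enough; inconclusive means only one of the two conditions met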
Target sequence (P13346 whole entry, looked up): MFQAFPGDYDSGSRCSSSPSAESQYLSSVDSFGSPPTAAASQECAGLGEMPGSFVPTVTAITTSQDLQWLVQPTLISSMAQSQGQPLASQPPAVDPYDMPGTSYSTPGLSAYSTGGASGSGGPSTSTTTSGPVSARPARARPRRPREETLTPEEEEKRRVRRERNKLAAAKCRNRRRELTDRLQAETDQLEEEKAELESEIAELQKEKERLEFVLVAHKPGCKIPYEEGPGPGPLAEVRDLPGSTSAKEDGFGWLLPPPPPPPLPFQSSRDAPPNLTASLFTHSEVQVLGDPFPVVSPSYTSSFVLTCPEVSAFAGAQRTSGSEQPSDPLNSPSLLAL
dFosB act-2: delta FosB (mouse) homodimer activation; activation, % at 24.9 µM; 2,400 tested, under 10 active; purified delta FosB, TAMRA-CDK5 oligo fluorescence polarization; normalised: neutral wells 0, positive control 100; shares compounds with dFosB act-1;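 active means highest replicate activation at or above 34% and every replicate reaching that threshold; inconclusive means meets only one of the two criteria; inactive means meets neither criterion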;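 further: higher polarization means more probe DNA bound by delta FosB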
Each line names hits and unclear results; the compound was inactive in the other large screens (follow-up assays come after a bar, where shown). Shown are actives, neighbours in structure and some others; about 3.2% of the full set was active somewhere.

Cc1ccc(NC(=O)c2ccccc2OCC(=O)c2ccccc2)cc1	none
O=C(Nc1ccccc1C(=O)O)c1cccc(N2C(=O)c3ccccc3C2=O)c1	none
CNc1c(NS(=O)(=O)c2ccc(C(C)(C)C)cc2)c(=O)oc2ccccc12	dFosB act-1 60 | dFosB act-2 inactive
Cc1nn2c(COc3ccc(NC(=O)c4ccccc4Cl)cc3)nnc2c2ccccc12	dFosB act-1 25.5 | dFosB act-2 inactive
CC(C)c1ccc2[nH]c3nc(SCC(=O)NC4CC4)nnc3c2c1	dFosB act-1 29.7 | dFosB act-2 inactive
CCOc1cccc2sc(NC(=O)c3ccc(Br)s3)nc12	dFosB act-1 32.8 | dFosB act-2 inactive
CC(=O)NC(=S)Nc1ccc(NC(=S)NC(=O)c2cccs2)cc1	dFosB act-1 37.0 (no result: esBAF inh) | dFosB act-2 inactive
Cn1c(=O)c(=O)n(C)c2cc(S(=O)(=O)CCC(=O)Nc3cccc(C(F)(F)F)c3)ccc21	dFosB act-1 20.6 (no result: Dyrk1A ADPGlo, CDK5 p35 inh) | dFosB act-2 inactive
O=C(c1ccccn1)N1C[C@@H]2[C@H](c3ccccc31)[C@@H](CO)N2C(=O)Nc1ccccc1F	none (no result: SMARCA2 act, Rtt109 HAT inh, Dyrk1A ADPGlo, CDK5 p35 inh, dFosB act-1)
Cc1cccc(C)c1NC(=O)Cn1nc(-c2ccccc2)nc1-c1ccccc1	dFosB act-1 45.3 (no result: Rtt109 HAT inh) | dFosB act-2 inactive
COc1ccc(NC(=O)NNC(=O)COc2ccc3cc(Br)ccc3c2)cc1OC	dFosB act-1 143.6 | dFosB act-2 inactive
CC(=O)c1ccc(C(=O)Nc2ccc3c(c2)C(=O)NC3=O)cc1	dFosB act-1 32 | dFosB act-2 inactive
COc1ccc2cc(OCC(=O)NNC(=O)Nc3ccc(C(C)=O)cc3)ccc2c1	dFosB act-1 99.3 | dFosB act-2 inactive
O=C(Cn1cnc2c(oc3nc4c(cc32)CCCC4)c1=O)Nc1cccc(Cl)c1	dFosB act-1 20.2 (no result: Dyrk1A ADPGlo, CDK5 p35 inh) | dFosB act-2 inactive
CNC(=O)c1ccc2snnc2c1	none
CCOc1cccc2sc(N(CCCN(C)C)C(=O)c3ccc(S(=O)(=O)N(CC)Cc4ccccc4)cc3)nc12	none
Cc1ccc2c(C)c(C(=O)Nc3ccc(S(N)(=O)=O)cc3)oc2c1C	dFosB act-1 48.3 | dFosB act-2 inactive
O=C(Nc1ncn[nH]1)c1cc(S(=O)(=O)Nc2cccc(C(F)(F)F)c2)ccc1Cl	dFosB act-1 58 (no result: Dyrk1A ADPGlo, esBAF inh) | dFosB act-2 inactive
COCCNC(=O)C[C@H]1CC[C@H]2[C@@H](COc3ccc(NC(=O)c4cc(C)on4)cc3C(=O)N2C)O1	none (no result: SMARCA2 act, Rtt109 HAT inh, Dyrk1A ADPGlo, CDK5 p35 inh, dFosB act-1)
O=C(COc1ccc(Cl)cc1)Nc1ccc(NC(=O)c2ccco2)cc1	dFosB act-1 25 | dFosB act-2 inactive
CCOc1ccc(-n2c(=O)c3sccc3n(Cc3ccc(C)cc3)c2=O)cc1	dFosB act-1 25.7 | dFosB act-2 inactive
COc1ccc(-c2ccc3c(N)c(C(=O)c4ccc(OC)c(OC)c4)sc3n2)cc1	dFosB act-1 29.9 | dFosB act-2 inactive
Cc1ccccc1C(=O)Nc1cccc(NC(=S)NC(=O)c2cccs2)c1	dFosB act-1 50.2 | dFosB act-2 inactive
O=C(COC(=O)c1ccc2ncsc2c1)NCc1cccc(Cl)c1	none (no result: Dyrk1A ADPGlo)
O=C(Nc1ccc(Br)cn1)c1cccc(-c2cc3ccccc3oc2=O)c1	dFosB act-1 33.7 (no result: esBAF inh) | dFosB act-2 inactive
O=C(C[n+]1cnn(CC(=O)c2ccc(Cl)cc2Cl)c1)c1ccc([N+](=O)[O-])cc1	dFosB act-1 31.6 (no result: esBAF inh) | dFosB act-2 inactive
CS(=O)(=O)c1ccc(Cl)c(NC(=O)Cc2c(Cl)cccc2Cl)c1	dFosB act-1 41.0 | dFosB act-2 inactive
O=C(c1cc2cc(Br)ccc2o1)N1CCOCC1	none (no result: esBAF inh)
O=C(Nc1nc2c(F)c(F)c(F)cc2s1)c1ccco1	esBAF inh 52.8, dFosB act-1 29.9 | dFosB act-2 inactive
CNC[C@@H]1Oc2ncc(-c3ccccc3C)cc2C(=O)N([C@H](C)CO)C[C@H]1C	none (no result: SMARCA2 act, Rtt109 HAT inh, Dyrk1A ADPGlo, CDK5 p35 inh, dFosB act-1)
CC(Sc1nnc2c(n1)[nH]c1ccccc12)C(=O)NC1CCCCC1 (configuration not stated)	dFosB act-1 22.0 | dFosB act-2 inactive
COc1ccc(NC(=O)Nc2ccc3c(c2)C(=O)N([C@H](C)CO)C[C@@H](C)[C@@H](CN(C)C(=O)CCC(F)(F)F)OCCCC[C@H](C)O3)cc1	none (no result: SMARCA2 act, Rtt109 HAT inh, Dyrk1A ADPGlo, CDK5 p35 inh, dFosB act-1)
O=C(Nn1c(C2CCCCC2)nc2ccccc2c1=O)c1ccc([N+](=O)[O-])cc1Cl	dFosB act-1 42.7 (no result: esBAF inh) | dFosB act-2 inactive
O=C(CCCC(=O)Nc1ccccc1Br)N/N=C/c1c(F)cccc1Cl	dFosB act-1 26.6 | dFosB act-2 inactive
CCOC(=O)c1ccc(NC(=O)Nc2ccc(F)cc2)cc1	none (no result: esBAF inh)
C[C@H]1CN([C@@H](C)CO)C(=O)c2cc(C#Cc3ccccc3F)cnc2O[C@@H]1CN(C)C(=O)Cc1cccnc1	none (no result: SMARCA2 act, Rtt109 HAT inh, Dyrk1A ADPGlo, CDK5 p35 inh, dFosB act-1)
Cc1cccc(C(=O)N/N=C2\CS(=O)(=O)N(C)c3ccsc32)c1	dFosB act-1 26.3 | dFosB act-2 inactive
N#CCn1nnc(-c2ccc3c(c2)OCO3)n1	none
COc1ccccc1-c1cc(C(=O)Nc2ccc(F)cc2F)no1	dFosB act-1 24.8 | dFosB act-2 inactive
COc1cccc(Oc2ccc(C(F)(F)F)cc2NC(=O)CN2C(=O)NC3(CCCC3)C2=O)c1	dFosB act-1 45.5 (no result: Dyrk1A ADPGlo) | dFosB act-2 inactive
Cc1cc(C)c(-c2cc(NC(=O)COC(=O)c3ccc(NC(=O)CC#N)cc3)n(-c3ccccc3)n2)cc1C	dFosB act-1 51.3 | dFosB act-2 inactive
CNC[C@@H]1Oc2ccc(NS(=O)(=O)c3ccc(C)cc3)cc2CC(=O)N([C@H](C)CO)C[C@H]1C	none (no result: SMARCA2 act, Rtt109 HAT inh, Dyrk1A ADPGlo, CDK5 p35 inh, dFosB act-1)
COc1ccc(CNC(=O)C[C@@H]2C=C[C@@H](NS(=O)(=O)c3cccc(OC)c3)[C@H](CO)O2)cc1	none (no result: SMARCA2 act, Rtt109 HAT inh, Dyrk1A ADPGlo, CDK5 p35 inh, dFosB act-1)
CNc1c(NS(=O)(=O)c2ccc(OC)cc2)c(=O)oc2ccccc12	dFosB act-1 31 | dFosB act-2 inactive
Nc1cccc(C(=O)OCC(=O)c2ccccc2)c1	none (no result: esBAF inh)
CCCn1c(=S)[nH]c2cc(C(=O)N3CCc4ccccc43)ccc2c1=O	dFosB act-1 50.2 | dFosB act-2 inactive
Cc1ccc(C)c(NC(=O)CSc2nnc(-c3n[nH]c4ccccc34)o2)c1	dFosB act-1 34.5 (no result: esBAF inh) | dFosB act-2 inactive
CC(C)(C)[S@](=O)N1Cc2cc(C(=O)NCc3ccncc3)nc(-c3cccc(-c4ccc(C#N)cc4)c3)c2[C@@H]1CCO	none (no result: SMARCA2 act, Rtt109 HAT inh, Dyrk1A ADPGlo, CDK5 p35 inh, dFosB act-1)
C[C@H]1CN([C@@H](C)CO)S(=O)(=O)c2ccc(C3=CCCCC3)cc2O[C@H]1CN(C)C(=O)C1CC1	none (no result: SMARCA2 act, Rtt109 HAT inh, Dyrk1A ADPGlo, CDK5 p35 inh, dFosB act-1)
COc1ccc(NC(=O)CCCn2c(=O)c3sccc3n(Cc3ccc(C)cc3)c2=O)cc1	dFosB act-1 29.2 (no result: esBAF inh) | dFosB act-2 inactive

Source: PubChem (several laboratories)
